# In PubChem BioAssay AID1159580 (chemical genetic matrix, 2015):
# Values joined by “and” are separate entries in the source; they are usually repeats but may differ in a detail not shown here. Equal values may be shown once. Screen size: about 5,500 compounds; about 2,000 (36%) were called active. Roughly 18% stayed inconclusive and do not appear here. The list shows a part of the results. A number with no mark means an inactive call. Cut-off read from the data, not from the text of the source: active = normalized growth mostly below about 0.91 (no sharp cut-off); inconclusive = no clear call, values can overlap the other calls; inactive = mostly above about 0.92.
# Experiment: chemical genetic growth profiling, strain panel (AID 1159580);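 note: tested at 20 µM; growth read once vehicle control cultures reached saturation at 30 °C; 1 = growth at the plate median or of vehicle wells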
# Settings: S. cerevisiae deletion strains, growth OD
smiles,measurement,setting,value
COc1c(CC(=O)c2cc3c(cc2O)OC(C)(C)C(O)C3)ccc2c1C=CC(C)(C)O2 (centres undefined),normalized growth,"locus YBR021W, strain FUR4, stronger effect = lower value",0.653 (active)
same,normalized growth,"locus YBR229C, strain ROT2, stronger effect = lower value",0.998
same,normalized growth,"locus YCL029C, strain bik1, stronger effect = lower value",0.975
same,normalized growth,"locus YDL035C, strain GPR1, stronger effect = lower value",1.01
same,normalized growth,"locus YDL074C, strain BRE1, stronger effect = lower value",0.926
same,normalized growth,"locus YDL101C, strain DUN1, stronger effect = lower value",1.01
same,normalized growth,"locus YDL185W, strain tfp1, stronger effect = lower value",1
same,normalized growth,"locus YDL192W, strain arf1, stronger effect = lower value",0.96
same,normalized growth,"locus YDR101C, strain arx1, stronger effect = lower value",0.974
same,normalized growth,"locus YDR162C, strain NBP2, stronger effect = lower value",1.01
same,normalized growth,"locus YDR318W, strain mcm21, stronger effect = lower value",0.984
same,normalized growth,"locus YDR388W, stronger effect = lower value",0.994
same,normalized growth,"locus YDR502C, strain sam2, stronger effect = lower value",1.01
same,normalized growth,"locus YEL061C, strain CIN8, stronger effect = lower value",1.01
same,normalized growth,"locus YER110C, stronger effect = lower value",1.01
same,normalized growth,"locus YER155C, strain BEM2, stronger effect = lower value",0.989
same,normalized growth,"locus YER167W, strain BCK2, stronger effect = lower value",1
same,normalized growth,"locus YGL078C, strain dbp3, stronger effect = lower value",1.01
same,normalized growth,"locus YGL086W, strain mad1, stronger effect = lower value",0.979
same,normalized growth,"locus YGL248W, strain PDE1, stronger effect = lower value",1.02
same,normalized growth,"locus YGR078C, strain PAC10, stronger effect = lower value",1.03
same,normalized growth,"locus YGR135W, strain pre9, stronger effect = lower value",1.05
same,normalized growth,"locus YGR252W, strain gcn5, stronger effect = lower value",0.937
same,normalized growth,"locus YHR030C, strain SLT2, stronger effect = lower value",0.955
same,normalized growth,"locus YHR079C, strain IRE1 (second series), stronger effect = lower value",1
same,normalized growth,"locus YHR079C, strain IRE1, stronger effect = lower value",0.958
same,normalized growth,"locus YHR094C, strain hxt1, stronger effect = lower value",1.01
same,normalized growth,"locus YHR129C, strain ARP1, stronger effect = lower value",0.997
same,normalized growth,"locus YHR200W, strain rpn10, stronger effect = lower value",1
same,normalized growth,"locus YIL066C, strain RNR3, stronger effect = lower value",0.997
same,normalized growth,"locus YIL073C, strain SPO22, stronger effect = lower value",1.05
same,normalized growth,"locus YIL125W, strain kgd1, stronger effect = lower value",0.982
same,normalized growth,"locus YIR030C, strain dcg1, stronger effect = lower value",0.987
same,normalized growth,"locus YJL095W, strain BCK1, stronger effect = lower value",0.981 and 0.988
same,normalized growth,"locus YJL134W, strain LCB3, stronger effect = lower value",0.996
same,normalized growth,"locus YJL168C, strain set2, stronger effect = lower value",1.02
same,normalized growth,"locus YJL187C, strain SWE1 (second series), stronger effect = lower value",1.02
same,normalized growth,"locus YJR066W, strain TOR1, stronger effect = lower value",0.935
same,normalized growth,"locus YKL009W, strain mrt4, stronger effect = lower value",0.992
same,normalized growth,"locus YKL068W, stronger effect = lower value",1
same,normalized growth,"locus YKL085W, strain MDH1 (second series), stronger effect = lower value",0.998
same,normalized growth,"locus YKL085W, strain MDH1, stronger effect = lower value",0.998
same,normalized growth,"locus YKR001C, strain vps1, stronger effect = lower value",0.961
same,normalized growth,"locus YLR039C, strain RIC1, stronger effect = lower value",1.08
same,normalized growth,"locus YLR058C, strain SHM2, stronger effect = lower value",0.999
same,normalized growth,"locus YLR102C, strain apc9, stronger effect = lower value",0.992
same,normalized growth,"locus YLR113W, strain HOG1, stronger effect = lower value",0.961
same,normalized growth,"locus YLR262C, strain YPT6, stronger effect = lower value",1.02
same,normalized growth,"locus YLR268W, strain sec22, stronger effect = lower value",0.977
same,normalized growth,"locus YLR371W, strain rom2, stronger effect = lower value",0.998
same,normalized growth,"locus YLR418C, strain cdc73, stronger effect = lower value",0.938
same,normalized growth,"locus YML016C, strain PPZ1, stronger effect = lower value",0.999
same,normalized growth,"locus YML032C, strain rad52, stronger effect = lower value",0.982
same,normalized growth,"locus YML124C, strain tub3, stronger effect = lower value",0.984
same,normalized growth,"locus YMR078C, strain ctf18, stronger effect = lower value",1
same,normalized growth,"locus YMR223W, strain ubp8, stronger effect = lower value",1.01
same,normalized growth,"locus YMR263W, strain SAP30, stronger effect = lower value",0.996
same,normalized growth,"locus YMR307W, strain GAS1, stronger effect = lower value",0.807
same,normalized growth,"locus YNL067W, strain RPL9B, stronger effect = lower value",1.01
same,normalized growth,"locus YNL128W, strain TEP1, stronger effect = lower value",1.01
same,normalized growth,"locus YNL153C, strain GIM3, stronger effect = lower value",1.06
same,normalized growth,"locus YNL183C, strain NPR1, stronger effect = lower value",0.937
same,normalized growth,"locus YNL233W, strain BNI4, stronger effect = lower value",0.997
same,normalized growth,"locus YNL250W, strain rad50, stronger effect = lower value",1.06
same,normalized growth,"locus YNL271C, strain bni1, stronger effect = lower value",0.996
same,normalized growth,"locus YNL298W, strain CLA4, stronger effect = lower value",0.991
same,normalized growth,"locus YNL307C, strain MCK1, stronger effect = lower value",0.988
same,normalized growth,"locus YNR052C, strain pop2, stronger effect = lower value",0.993
same,normalized growth,"locus YOL012C, strain htz1",1.64
same,normalized growth,"locus YOL147C, strain pex11, stronger effect = lower value",0.988
same,normalized growth,"locus YOR061W, strain CKA2, stronger effect = lower value",0.996
same,normalized growth,"locus YOR069W, strain VPS5, stronger effect = lower value",1
same,normalized growth,"locus YOR136W, strain idh2, stronger effect = lower value",0.996
same,normalized growth,"locus YOR144C, strain elg1, stronger effect = lower value",0.995
same,normalized growth,"locus YOR184W, strain ser1, stronger effect = lower value",0.851 (active)
same,normalized growth,"locus YOR231W, strain MKK1, stronger effect = lower value",0.951
same,normalized growth,"locus YOR316C, strain cot1, stronger effect = lower value",0.998
same,normalized growth,"locus YPL055C, strain LGE1, stronger effect = lower value",0.942
same,normalized growth,"locus YPL256C, strain CLN2, stronger effect = lower value",0.962
same,normalized growth,"locus YPR119W, strain clb2, stronger effect = lower value",0.999
same,normalized growth,"locus YPR141C, strain kar3, stronger effect = lower value",1
same,normalized growth,"locus YPR163C, strain tif3, stronger effect = lower value",0.988
same,normalized growth,"locus YPR167C, strain met16, stronger effect = lower value",1
same,normalized growth,"strain wtn01, stronger effect = lower value",0.972
